Where “and” joins values, the source holds several entries; their conditions need not be identical. Equal entries are not always repeated. Results filed as inconclusive are left out. The source holds several records for some structures; these can differ, active in one and inactive in another. Calls of active or inactive are those of the source. The calls were made as follows, unless noted: active = hit-call score of the fitted dose curve at least 0.9, where 1 is the maximum; inconclusive = response in the unintended direction; inactive = score below 0.9.
How the values were obtained:
[1] = target: Bile acid receptor (Homo sapiens) (UniProt Q96RI1); experiment: OT_FXR_FXRSRC1_0480: Odyssey Thera (OT) 8-hour HEK293T Protein-Complementation Assay for Farnesoid X receptor/SRC-1 Co-activator (AID 2283383)
Sequence of Bile acid receptor (Homo sapiens) (Q96RI1 whole entry, looked up, the tested form may be a part): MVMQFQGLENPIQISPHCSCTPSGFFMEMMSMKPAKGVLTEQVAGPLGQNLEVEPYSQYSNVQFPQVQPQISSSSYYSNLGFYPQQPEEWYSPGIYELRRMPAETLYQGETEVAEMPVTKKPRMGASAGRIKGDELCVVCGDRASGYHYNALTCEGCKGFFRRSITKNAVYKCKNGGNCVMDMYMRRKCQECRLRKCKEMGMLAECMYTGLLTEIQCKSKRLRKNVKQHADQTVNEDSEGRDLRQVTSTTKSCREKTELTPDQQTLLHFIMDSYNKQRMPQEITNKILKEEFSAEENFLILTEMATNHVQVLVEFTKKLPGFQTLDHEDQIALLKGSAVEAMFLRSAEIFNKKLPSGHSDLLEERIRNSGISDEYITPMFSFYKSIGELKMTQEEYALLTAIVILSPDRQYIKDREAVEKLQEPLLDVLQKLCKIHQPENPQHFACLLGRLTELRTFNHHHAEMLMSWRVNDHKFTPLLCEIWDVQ
Procedure, shortened: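 HEK293T cells expressing FXR and SRC-1 fused to reporter fragments were dosed with compound for 8 h; fluorescence from the reconstituted reporter marked co-activator recruitment. Gain of signal was fitted against the DMSO baseline.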

[2] = target: Bile acid receptor (Homo sapiens) (UniProt Q96RI1); experiment: OT_FXR_FXRSRC1_1440: Odyssey Thera (OT) 24-hour HEK293T Protein-Complementation Assay for Farnesoid X receptor/SRC-1 Co-activator (AID 2283384)
Procedure, shortened: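 HEK293T cells were dosed with compound and read 24 h later by fluorescence intensity from protein-fragment complementation reporting FXR/SRC-1 co-activator interaction. Gain of signal was fitted relative to DMSO negative control as baseline.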

[3] = target: Retinoic acid receptor RXR-alpha (Homo sapiens) (UniProt P19793); experiment: OT_NURR1_NURR1RXRa_0480: Odyssey Thera (OT) 8-hour HEK293T Protein Complementation Assay for Nurr1/retinoid X receptor (RXR) (AID 2283385)
Sequence of Retinoic acid receptor RXR-alpha (Homo sapiens) (P19793 whole entry, looked up, the tested form may be a part): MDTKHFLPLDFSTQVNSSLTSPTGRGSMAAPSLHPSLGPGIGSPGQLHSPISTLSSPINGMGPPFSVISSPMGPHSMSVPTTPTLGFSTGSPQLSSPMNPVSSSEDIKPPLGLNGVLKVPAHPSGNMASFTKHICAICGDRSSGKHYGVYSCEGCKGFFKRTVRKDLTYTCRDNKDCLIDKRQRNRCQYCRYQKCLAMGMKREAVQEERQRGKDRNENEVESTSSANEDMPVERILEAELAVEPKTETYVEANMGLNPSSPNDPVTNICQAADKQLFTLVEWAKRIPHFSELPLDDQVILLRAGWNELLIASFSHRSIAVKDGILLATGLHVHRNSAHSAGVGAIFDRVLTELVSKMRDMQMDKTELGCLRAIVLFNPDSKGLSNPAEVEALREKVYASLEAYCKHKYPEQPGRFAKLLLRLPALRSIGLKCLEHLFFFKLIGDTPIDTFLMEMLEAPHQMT
Procedure, shortened: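 HEK293T cells expressing Nurr1 and RXRα fused to reporter fragments were dosed with compound for 8 hours. Complex formation was read as fluorescence intensity and analysed as gain of signal against DMSO as baseline.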

[4] = target: Retinoic acid receptor RXR-alpha (Homo sapiens) (UniProt P19793); experiment: OT_NURR1_NURR1RXRa_1440: Odyssey Thera (OT) 24-hour HEK293T Protein Complementation Assay for Nurr1/retinoid X receptor (RXR) (AID 2283386)
Procedure, shortened: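 HEK293T cells were dosed with compound and read 24 h later by fluorescence intensity in a protein-fragment complementation format, where Nurr1–RXRα interaction reconstitutes a split reporter. Activity was fitted as gain of signal relative to DMSO baseline.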

[5] = target: Peroxisome proliferator-activated receptor gamma (Homo sapiens) (UniProt P37231); experiment: OT_PPARg_PPARgSRC1_0480: Odyssey Thera (OT) 8-hour Protein-Complementation Assay for Peroxisome Proliferator-activated Receptor Gamma / SRC-1 Co-activator (AID 2283387);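 also: nuclear to cytoplasmic split Venus YFP fluorescence ratio reporting PPARg SRC-1 interaction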
Sequence of Peroxisome proliferator-activated receptor gamma (Homo sapiens) (P37231 whole entry, looked up, the tested form may be a part): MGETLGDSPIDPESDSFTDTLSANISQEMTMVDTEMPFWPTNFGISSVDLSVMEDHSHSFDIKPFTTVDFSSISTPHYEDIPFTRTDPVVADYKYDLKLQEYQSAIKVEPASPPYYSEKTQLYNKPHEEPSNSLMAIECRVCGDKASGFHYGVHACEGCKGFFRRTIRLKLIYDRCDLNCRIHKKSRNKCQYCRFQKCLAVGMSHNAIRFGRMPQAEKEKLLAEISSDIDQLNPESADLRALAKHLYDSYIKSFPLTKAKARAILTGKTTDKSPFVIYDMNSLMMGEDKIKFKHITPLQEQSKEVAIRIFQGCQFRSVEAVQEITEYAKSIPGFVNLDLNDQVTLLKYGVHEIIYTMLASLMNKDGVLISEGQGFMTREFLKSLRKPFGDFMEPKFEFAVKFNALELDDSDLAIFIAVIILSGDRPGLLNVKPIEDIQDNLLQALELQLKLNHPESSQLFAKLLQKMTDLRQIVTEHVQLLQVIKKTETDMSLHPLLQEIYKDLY
Procedure, shortened: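 Split-YFP (IFP1/IFP2) PPARg/SRC-1 reporter, HEK293T, 37 °C, 5% CO2; 8 h compound; formaldehyde fix + Draq5; high-content imaging, N/C ratio, ≥350 cells/image, positive direction vs DMSO.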

[6] = target: Peroxisome proliferator-activated receptor gamma (Homo sapiens) (UniProt P37231); experiment: OT_PPARg_PPARgSRC1_1440: Odyssey Thera (OT) 24-hour Protein-Complementation Assay for Peroxisome Proliferator-activated Receptor Gamma/ SRC-1 Co-activator (AID 2283388);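 also: nuclear to cytoplasmic ratio of reconstituted Venus YFP fluorescence in fixed imaged cells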
Procedure, shortened: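 Protein-fragment complementation between PPARg and coactivator SRC-1 was measured by fluorescence imaging in transiently transfected HEK293T cells after 24 h treatment. Signal was quantified as N/C ratio in the 488 nm channel, with DMSO as negative control.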

[7] = CEETOX_H295R_11DCORT: CeeTox H295R High-throughput Steroidogenesis Assay for 11-Deoxycortisol (11DCORT) (AID 2283432; active = hit-call score of the fitted dose curve at least 0.9, where 1 is the maximum; inactive = score below 0.9;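 as to AC50: 11-deoxycortisol secreted into the medium measured by LC-MS/MS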); details: actives raise or lower the signal
Procedure, shortened: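 Steroidogenesis in human H295R cells: 48 h chemical exposure after forskolin priming, 11-deoxycortisol measured by LC-MS/MS.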

[8] = CEETOX_H295R_OHPREG: CeeTox H295R High-throughput Steroidogenesis Assay for OH-Pregnenolone (OHPREG) (AID 2283434; active = hit-call score of the fitted dose curve at least 0.9, where 1 is the maximum; inactive = score below 0.9); details: actives raise or lower the signal
Procedure, shortened: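 H295R cells pre-stimulated 48 h with 10 uM forskolin, then exposed 48 h to chemical in 0.1% DMSO. 17alpha-hydroxypregnenolone in medium quantified by MTBE extraction and HPLC-MS/MS; bidirectional fit versus DMSO, viability checked by MTT.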

[9] = CEETOX_H295R_OHPROG: CeeTox H295R High-throughput Steroidogenesis Assay for OH-Progesterone (OHPROG) (AID 2283435; active = hit-call score of the fitted dose curve at least 0.9, where 1 is the maximum; inactive = score below 0.9); details: actives raise or lower the signal
Procedure, shortened: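 H295R human adrenal cells were prestimulated 48 h with 10 uM forskolin, then exposed 48 h to test chemical (0.1% DMSO final). 17alpha-hydroxyprogesterone in medium was measured by HPLC-MS/MS after MTBE extraction; bidirectional fitting vs DMSO.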

[10] = CEETOX_H295R_ANDR: CeeTox H295R High-throughput Steroidogenesis Assay for Androstenedione (ANDR) (AID 2283436; active = hit-call score of the fitted dose curve at least 0.9, where 1 is the maximum; inactive = score below 0.9); details: actives raise or lower the signal
Procedure, shortened: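 H295R cells, following OECD 456 with minor changes, exposed to chemicals for 48 h. Androstenedione in the medium was quantified by HPLC-MS/MS after MTBE extraction. Fitting was bidirectional versus DMSO; chemicals were diluted until MTT viability was ≥70%.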

Measured: AC50

C1=CCCC=CCCC=CCC1
inactive: [1] | [2] | [3] | [4] | [5]

CCNc1ccccc1
inactive: [1] | [2] | [3] | [4] | [5]

Cn1c(=O)cc(Oc2ccc(F)cc2F)c2cnc(NCC(C)(C)O)nc21
active: [7] 8.38 µM
not listed: [3] | [10]
inactive: all other assays above

Oc1ccc2c(c1)-c1ccccc1C2
active: [7] 40 µM | [8] 33.7 µM | [9] 13.5 µM | [10] 42.3 µM
not listed: [6]
inactive: all other assays above

CC(C)=CCC/C(C)=C/CO
inactive: [1] | [3] | [4] | [5] | [6]

C1N2CN3CN1CN(C2)C3
inactive: [1] | [2] | [3] | [4] | [5]

CCOc1cccc(-n2cc(C(=O)N3CCN(c4cc(C(=O)O)c5ccccc5c4)CC3)nc2-c2ccc(C)cc2)c1
active: [1] 11.3 µM | [2] 11.3 µM
not listed: [3] | [4]
inactive: all other assays above

CC(C)CCCCCCCOC(=O)CCCCC(=O)OCCCCCCCC(C)C
inactive: [1] | [2] | [4] | [5]

COC(=O)c1c(Cl)c(Cl)c(C(=O)OC)c(Cl)c1Cl
inactive: [2] | [3] | [4] | [5] | [6] | [7] | [8] | [9]
active: [1] 72.2 µM | [3] 68.6 µM

CCCCCCCCCCCCCCCO
inactive: [1] | [3] | [4] | [5] | [8] | [9]

O=C1CCCCCN1
inactive: [1] | [2] | [5] | [6]

CC(C)=CCC/C(C)=C\CO
inactive: [1] | [2] | [3] | [4] | [5]

COCCOCCOCCOC
inactive: [1] | [2] | [3] | [4] | [5]

CCOCCOCCOCCO
inactive: [2] | [3] | [4] | [5]

CC(C)(O)c1coc(S(=O)(=O)NC(=O)Nc2c3c(cc4c2CCC4)CCC3)c1
active: [9] 10.4 µM
not listed: [2] | [6] | [10]
inactive: all other assays above

Nc1cccc(N)c1
active: [2] 78.8 µM
inactive: [1] | [3] | [4] | [5] | [6]

CC1(C)C(=O)N(Br)C(=O)N1Br
inactive: [1] | [2] | [3] | [4] | [5]

CC(C)c1cccc(C(C)C)c1N1C(=O)c2ccc(O)cc2C1=O
inactive: [3] | [4] | [5] | [6]
active: [1] 20.7 µM | [2] 2.63 µM | [3] 35.4 µM | [8] 32.5 µM | [9] 31.7 µM

CCOC(=O)CC(CC(=O)OCC)(OC(C)=O)C(=O)OCC
inactive: [1] | [2] | [3] | [4] | [5] | [6]

CCCCC(CC)COC(=O)c1ccc(C(=O)OCC(CC)CCCC)cc1 (configuration not stated)
inactive: [1] | [3] | [4] | [5] | [6]

Cc1ccc(O)cc1
not listed: [6]
inactive: all other assays above

CN(C)c1ccc(Cc2ccc(N(C)C)cc2)cc1
active: [1] 28 µM | [3] 35.1 µM
inactive: [2] | [3] | [4] | [5] | [7] | [8] | [9]

Cc1[nH]cnc1C[C@H]1CCc2c(C)c3ccccc3n2C1=O
inactive: [3]

O=C(OC[C@H]1O[C@@H](OC(=O)c2cc(O)c(O)c(OC(=O)c3cc(O)c(O)c(O)c3)c2)[C@H](OC(=O)c2cc(O)c(O)c(OC(=O)c3cc(O)c(O)c(O)c3)c2)[C@@H](OC(=O)c2cc(O)c(O)c(OC(=O)c3cc(O)c(O)c(O)c3)c2)[C@@H]1OC(=O)c1cc(O)c(O)c(OC(=O)c2cc(O)c(O)c(O)c2)c1)c1cc(O)c(O)c(OC(=O)c2cc(O)c(O)c(O)c2)c1
active: [3] 20.5 µM | [4] 15.2 µM
inactive: [3] | [5]

C=CC(=C)CCC=C(C)C
inactive: [3] | [4] | [5] | [6]

Cc1ccc(S(=O)(=O)O)cc1C
inactive: [3] | [4] | [5]

On1ccccc1=S
inactive: [3] | [4] | [5]

CC(O)CN(CCN(CC(C)O)CC(C)O)CC(C)O (configuration not stated)
inactive: [2] | [3] | [4] | [5] | [6]

O=c1n(CC2CO2)c(=O)n(CC2CO2)c(=O)n1CC1CO1 (configuration not stated)
active: [3] 50 µM and 34.7 µM
inactive: [4] | [5]

From PubChem BioAssay (EPA / NIEHS)
